High-throughput results deposited in PubChem BioAssay by National Center for Advancing Translational Sciences (NCATS).
HCV inhibitor: HCV inhibition. 340,000 tested, 3.4% active. Potency, µM (series often up to 41.8 µM), without a hit: at the top dose activity change, negative = inhibition, actives largely listed as inhibitors. Huh7.5.1 HCVcc-Cre infection, luciferase reporter, 44 h; further: potency means the concentration at half of the fitted maximal effect
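Antiviral activity was scored by luciferase reporter output from cells infected with HCVcc-Cre (~0.5 moi) in presence of compound, 44 h infection period, cells seeded 1,000/well 4 h prior.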
FMDV inh: foot and mouth disease virus antiviral activity; FMDV antiviral cell-based qHTS; Potency, µM (top dose mostly 57.9 µM), inactives show at the top dose activity change, negative = inhibition, hits mostly inhibitors; 410,000 tested, 1.2% active; AID 1159524; calls by dose curve; tested in HEK293T cells; further: read-out not given here; potency means the concentration at half of the fitted maximal effect; nearly all actives have a fitted effect of over 45% in size
Giardia FBPA inh: blocks Giardia fructose-bisphosphate aldolase activity; A8B2U2; purified Giardia FBPA; AID 2451; Potency, µM (top dose mostly 59.6 µM), for inactives: at the highest dose activity, negative = inhibition, hits mostly inhibitors; 290,000 tested, 0.71% active; further: potency means the concentration at half of the fitted maximal effect; nearly all actives have a fitted effect of over 55% in size
Target sequence (A8B2U2 whole entry, looked up): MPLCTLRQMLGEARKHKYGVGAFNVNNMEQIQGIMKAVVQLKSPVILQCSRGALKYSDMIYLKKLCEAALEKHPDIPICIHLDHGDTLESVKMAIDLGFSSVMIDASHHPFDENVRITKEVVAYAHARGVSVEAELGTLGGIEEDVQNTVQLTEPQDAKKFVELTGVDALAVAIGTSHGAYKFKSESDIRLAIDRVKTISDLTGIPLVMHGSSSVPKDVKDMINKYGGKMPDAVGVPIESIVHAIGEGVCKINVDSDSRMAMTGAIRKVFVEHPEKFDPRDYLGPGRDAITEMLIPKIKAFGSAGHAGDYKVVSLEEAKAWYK
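40 nM FBPA preincubated 10 min at RT with compound (up to 57.5 uM final), then substrate plus GAPDH/TPI/NAD/arsenate coupling and diaphorase/resazurin added. Fluorescence read after 20 min at RT, 525/598 nm.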
Lassa entry inh: blocks Lassa virus binding to or entry into cells | Potency, µM (top dose mostly 37.9 µM), for inactives: top-dose activity change, negative = inhibition, hits mostly inhibitors | Lassa virus pseudotype entry inhibition, cell reporter | 300,000 tested, 1.2% active; calls by dose curve; tested in HEK293 cells; further: potency means the concentration at half of the fitted maximal effect; nearly all actives have a fitted effect of over 50% in size
HCMV inh: human cytomegalovirus inhibition. HFF cells, HCMV-luciferase reporter, 72 h; hits give low values. activity change, negative = inhibition, % at 57.5 µM. 410,000 tested, 4.5% active. AID 1259415; in the data active means activity change below about -60%; inconclusive means no clear call, values can overlap the other calls; inactive means above about -39%
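Two compound doses tested in HFFs infected with HCMV-luciferase, MOI 1 PFU/cell, 72 h at 37C. Lysate luminescence read with OneGlo; data normalized against buffer-only and 10uM Salinomycin inhibitor controls.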
MARV entry inh: Marburg virus entry inhibition | 300,000 tested, 1.8% active | AID 540276 | Marburg virus pseudotyped entry inhibition, cell reporter | Potency, µM (doses to about 37.8 µM), without a hit: top-dose activity change, negative = inhibition, actives largely listed as inhibitors; calls by dose curve; tested in HEK293 cells; further: potency means the concentration at half of the fitted maximal effect
An asterisk follows results filed as active; ? = inconclusive; nt = no result given; [ ] = dose if it differs, or a comment. Only some compounds are listed: those with a hit (about 8.3% of all), similar ones and a draw of the others. Unless noted, the call rests on the fitted dose curve; in most records, active means well fitted curve in the direction sought with a large enough effect; inconclusive means small, poorly fitted or top-dose-only effect, or another doubt; inactive means no such curve, though single readings can be large; an effect the other way counts as inactive or inconclusive. On the % scale 0 is the no-effect control and ±100 the full control effect.

SMILES	HCV inhibitor	FMDV inh	Giardia FBPA inh	Lassa entry inh	HCMV inh	MARV entry inh
CCOc1ccc(C(C(=O)NC2CCCC2)N(C(=O)c2snc(C(N)=O)c2N)c2cccc(O)c2)cc1 (stereo not drawn)	12.6µM*	-18.3%	-2.2%	?	-34.5	?
O=C1N[C@@H](Cc2ccccc2)C(=O)N2CCC[C@@H]12	12.9%	7.3%	9.2%	?	22.6	-6.7%
Cn1cccc1/C=C1/C(=O)NC(=S)N(Cc2ccc(F)cc2)C1=O	?	28.2µM*	-8.4%	-19.8%	?	5.1%[46.1 µM]
CCOC(=O)N[C@H](O)C(=O)c1cccs1	nt	nt	nt	nt	nt	-9.3%
O=C(CN(Cc1ccccc1)S(=O)(=O)c1ccc(Br)cc1)NCC1CCCO1 (stereo not drawn)	-23.1%	-14.9%	-4.0%	-5.4%	-23.1	-25.8%[46.1 µM]
O=[N+]([O-])c1ccc(-c2ccc(/C=N/n3cnnc3)o2)c(Br)c1	-10.3%	?	1.1%	nt	-90.1*	nt
COc1cc(OC)cc(C(=O)Nc2nc(-c3nnn(-c4ccc(C)cc4)c3C)ns2)c1	nt	?	nt	-3.5%[46.1 µM]	-105.7*	nt
CC(C)=CCOc1ccc([C@@H]2COc3c(ccc4c3C=CC(C)(C)O4)C2)c(O)c1	4.47µM*	?	nt	nt	?	nt
C/C(=N\Nc1cc(N2CCOCC2)nc(C)n1)c1ccc(F)cc1	?	-16.1%	?	?	59.7	2.82µM*
COc1ccc(NC(=O)Cc2ccsc2)cc1S(=O)(=O)N1CCCCC1	?	0.1%	nt	?	-7.8	-24.8%
CC(C)Cn1c(N)c(C(=O)COC(=O)c2cccc(Cl)c2)c(=O)n(C)c1=O	2.24µM*	-22.4%	-0.2%	?	-1.2	?
O=C1CCC[C@H]2[C@@H](Cc3ccccc3)[C@H](NCC3CCCCC3)CC[C@]23CCCN13	nt	nt	nt	nt	9.0	nt
COc1cc(-c2ccno2)ccc1S(=O)(=O)N1CCN(c2cccc(Cl)c2)CC1	nt	-25.4%	nt	-28.9%[46.1 µM]	-21.2	nt
COCCc1nn2c(=O)cc(COC(=O)COc3ccccc3C)nc2s1	nt	-7.8%	nt	1.1%[46.1 µM]	16.0	nt
C=C[C@@]1(C)CC[C@H](O)[C@H]2C(=O)CCC[C@@H]21	nt	nt	2.6%	nt	nt	nt
Oc1cc(Nc2ccccc2)cc2cccnc12	nt	-23.8%	nt	nt	-82.4*	nt
C[n+]1c(-c2ccccc2)cc(-c2ccc(Cl)cc2)cc1-c1ccccc1	-19.7%	?	5.7%	?	?	?
Cc1cc(C)c(NC(=O)C2CCN(c3nn4c(=O)cc(C)nc4s3)CC2)c(C)c1	nt	1.5%	nt	7.3%[46.1 µM]	-3.7	13.5%[46.1 µM]
O=C(N/N=C/c1c[nH]c2ccccc12)c1ccccc1	11.0%	22.9%	6.0%	nt	32.6	nt
CCc1ccc(Nc2n[n+](-c3ccccc3)c(-c3cccc(C)c3)s2)cc1	31.6µM*	-2.6%	nt	nt	-19.1	nt
CCOCCCNC(=O)c1cc(Sc2ccc(C)cc2)nc2ccccc12	?	?	5.4%	?	-60.4*	?
Cc1ccc(NC(C(=O)c2ccccc2)c2ccccc2)cc1 (stereo not drawn)	-1.5%	-2.2%	nt	?	-99.5*	?
N#C/C(=N\Nc1ccc(S(=O)(=O)N2CCCCCC2)cc1)C(N)=S	1.8%	17.1%	-4.0%	-4.2%	-19.5	?
N[C@H](C(=O)O)[C@@H]1[C@@H](C(=O)O)C1(F)F	nt	-1.3%	-3.9%	nt	nt	nt
CCCCn1cnc2c(c(-c3ccccc3)c(-c3ccccc3)n2Cc2ccco2)c1=N	-23.4%	-23.0%	0.6%	-19.6%	-15.1	-34.7%
SMILES	HCV inhibitor	FMDV inh	Giardia FBPA inh	Lassa entry inh	HCMV inh	MARV entry inh
Cc1c(C(=O)NCCCN2CCCC2=O)cnn1-c1ncc2c(n1)-c1ccccc1CC2	nt	29.2%	nt	nt	nt	nt
CC(C)(C)c1ccc(Cn2nnc3c(=O)[nH]c(C4CCCN(C(=O)Cc5cccs5)C4)nc32)cc1 (stereo not drawn)	-3.2%	?	-0.5%	?	-13.3	?
COc1ccc(OCc2nn3c(Cn4cnc5ccccc54)nnc3s2)cc1	?	?	8.6%	-23.6%	-68.2*	?
CC(C)(C)OC(=O)N1CCC(c2c(C(=O)Nc3ccc4c(c3)OCCO4)cnn2-c2ccc(F)cc2)CC1	nt	-4.5%	nt	?	-5.9	nt
CC1CN=C(c2ccc(Cl)cc2)c2c3ccccc3[n+]([O-])n21 (stereo not drawn)	nt	nt	nt	nt	31.1	nt
CCCC(=O)N(Cc1cc(=O)[nH]c2ccccc12)c1cccc(C)c1	7.4%	-18.3%	2.6%	-5.2%	-5.8	25.5%
Cc1ccccc1NS(=O)(=O)c1ccc(C(=O)NCC(c2ccccc2)N(C)C)cc1 (stereo not drawn)	-21.5%	-14.9%	nt	-1.2%	-13.7	11.2µM*
O=c1c2ccccc2nc(N/N=C/c2c(O)ccc3ccccc23)n1O	0.891µM*	0.0%	?	0.631µM*	-101.4*	0.794µM*
Cn1c(CN2CCCCC2)nc2cc(NC(=O)c3ccccc3)ccc21	-26.1%	-7.5%	-2.2%	36.4%[14.3 µM]	-60.0*	10.6%
Cc1[nH]n(-c2ccccc2)c(=O)c1C(=O)c1ccccc1	1.6%	-1.6%	-20.9%	?	57.6	-28.7%[46.1 µM]
O=C(Cc1cccs1)N[C@@H]1c2ccccc2CC[C@@H]1OCc1ccccc1	6.4%	13.3%	nt	nt	-17.2	nt
COC(=O)c1csc(C(=O)c2c[nH]c3ccccc23)n1	nt	-10.5%	-2.6%	nt	nt	nt
O=C1OC(Nc2ccc3c(c2)OCO3)c2ccccc21 (stereo not drawn)	?	?	-11.5%	-4.2%	-97.0*	-23.9%
CC1CCN(S(=O)(=O)c2cn(CC(=O)Nc3ccc(F)cc3)c(=O)c3ccccc23)CC1	nt	8.8%	nt	?	-3.2	5.62µM*
Cc1cc(Br)cc2c(C(=O)Nc3c(C)n(C)n(-c4ccccc4)c3=O)cc(-c3cccs3)nc12	?	nt	-0.9%	?	-62.9*	6.51µM*
COc1ccc2nc(C)cc(N/N=C/c3ccc(F)cc3)c2c1	?	-8.5%	1.0%	?	-18.1	?
O=C(N/N=C/c1c[nH]c2ccccc12)c1cc(Br)ccc1O	15.3%	42.0%	5.9%	nt	18.9	nt
COc1ccccc1Nc1ncc(C(=O)N2CCN(Cc3ccc(OC)c(OC)c3OC)CC2)c2ccccc12	12.6µM*	-11.8%	-8.1%	12.6µM*	9.9	?
O=c1[nH]c(SCCOc2cccc3ccccc23)nc2ccccc12	5.4%	0.4%	-7.0%	?	?	2.82µM*
Cc1nnc(SCCn2c(N3CCC(Cc4ccccc4)CC3)nc3c2c(=O)[nH]c(=O)n3C)s1	?	?	1.5%	?	nt	?
C[C@@H]1CN(C2CCN(C(=O)COc3ccccc3)CC2)C[C@H](C)O1	nt	nt	nt	nt	nt	7.4%
Cc1ccc(C(=O)Nc2ccc(Cl)cn2)cc1	?	-10.5%	-13.7%	?	50.0	7.3µM*
C[C@H]1[C@@H](NC(=O)Nc2ccc3c(c2)OCO3)CC[C@@]23CCCN2C(=O)CCC[C@@H]13	nt	nt	nt	nt	-92.3*	nt
